Experimental data: PubChem BioAssay (Tox21)
Activity calls are given as the source filed them. Calls follow the shape of the dose curve; as a rule, active = well fitted curve in the direction sought with a large enough effect in the repeat runs; inconclusive = weak or mixed curves; inactive = flat fitted curve, though single readings scatter.

Experiment: qHTS assay to test for compound auto fluorescence at 590 nm (red) in HEK293 cells (AID 720679)
Conditions: red autofluorescence 540/590 nm; series mostly up to 91.3 µM; fluorescence, % of fluorescent control: at the top concentration
Procedure, shortened: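 Red channel, Ex/Em 540/590nm; signal expressed as equivalency to Rose Bengal sodium. HEK293, 2,000 cells/well, 10% dialyzed FBS; 23 nL compound pinned after 4-5 hr attachment; overnight 37C/5% CO2 before reading.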
% is scaled to controls: 0 for no effect and ±100 for the full control effect.

| SMILES | fluorescence, % of fluorescent control | outcome |
| --- | --- | --- |
| CCCCCCCCCCCl | -0.21% [at 95.7 µM] (inactive) |  |
| CCC(C)OC(=O)N1CCCCC1CCO (centres undefined) | 0.0067% (inactive) |  |
| CO |  | inactive |
| CCCCc1ccc2cccc(S(=O)(=O)O)c2c1 | -0.263% (inactive) |  |
| CCCCN(CCO)CCO | -0.0745% (inactive) |  |
| CCCOCC(C)OCC(C)O (centres undefined) | -0.183% [at 95.7 µM] (inactive) |  |
| CCC(C(=O)NC(N)=O)c1ccccc1 (centres undefined) |  | inactive |
| c1ccc(SCCSc2ccccc2)cc1 | 0.493% (inactive) |  |
| CC(=O)OC(C)(C)C | -0.518% (inactive) |  |
| CC(=O)NC(Cc1ccccc1)C(=O)O (centres undefined) | -0.817% [at 46 µM] (inactive) |  |
| COc1cccc(OC)c1 | -0.0489% (inactive) |  |
| CCn1cc(C(=O)O)c(=O)c2cc(F)c(N3CCN(C)CC3)cc21 | 0.102% [at 46 µM] (inactive) |  |
| C[C@H](O)C(=O)Nc1c(I)c(C(=O)NC(CO)CO)c(I)c(C(=O)NC(CO)CO)c1I | 0.0561% [at 18.6 µM] (inactive) |  |
| NS(=O)(=O)c1cc2c(cc1C(F)(F)F)NC(Cc1ccccc1)NS2(=O)=O (centres undefined) | 0.307% [at 18.6 µM] (inactive) |  |
| COc1cccc(Br)c1 | 0.163% (inactive) |  |
| Fc1ccccc1-c1ccccc1 | -0.535% [at 95.7 µM] (inactive) |  |
| CCCCCCOC(=O)c1ccccc1O | -0.216% (inactive) |  |
| CCCC(C)C(=O)O (centres undefined) | 0.17% (inactive) |  |
| Cc1cc(C)c(NC(=O)CN(CC(=O)O)CC(=O)O)c(C)c1Br | 0.0999% [at 46 µM] (inactive) |  |
| N#CCc1ccccc1[N+](=O)[O-] | -0.116% (inactive) |  |
| C=C(C)C(=O)OCCC(C)OC(=O)C(=C)C (centres undefined) | 0.107% (inactive) |  |
| CO[Si](OC)(OC)OC | 0.102% (inactive) |  |
| CC(C)c1cccc(O)c1 | 0.34% [at 95.7 µM] (inactive) |  |
| CCCCCCCCCCC1CO1 (centres undefined) | 0.0236% (inactive) |  |
| COc1cc(CCC(C)=O)ccc1O | 0.202% (inactive) |  |
| CC(C)CCCCCCN | -0.134% (inactive) |  |
| CCCCNc1ccccc1 | -0.415% (inactive) |  |
| CC(C)(O)c1ccccc1 | -0.0177% (inactive) |  |
| Cc1ccccc1C(=O)O | 0.533% (inactive) |  |
